Assay results reported in PubChem BioAssay AID1856 (The Scripps Research Institute Molecular Screening Center, 2009).
In all, about 1,300 compounds went through this assay and fewer than 10 were called active. How the calls were made is not given here. Not all results are given here.

Tested on: metallo-beta-lactamase IMP-1 (Pseudomonas aeruginosa)
Assay: IMP-1 metallo-beta-lactamase inhibitors, confirmation, selectivity assay for selective VIM-2 inhibitor project, biochemical, epi-absorbance readout, triplicate (AID 1856);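 further: 0% = enzyme with vehicle and 100% = vehicle without enzyme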
Settings: purified IMP-1, nitrocefin hydrolysis, epi-absorbance fluorescence; at 5.6 µM; stronger effect = higher value

inhibition, inactive:
C=CCn1c(-c2ccccc2OCC)n[nH]c1=S -2.2%
Cc1cc(NCc2ccco2)n2c(nc3ccccc32)c1C#N -3.37%
O=C(COc1cc2oc(=O)c3c(c2cc1Cl)CCC3)NCCCN1CCOCC1 -1.87%
CCN(CC)c1ccc2cc(C(N)=O)/c(=N\NC(=O)c3ccncc3)oc2c1 -2.41%
Cc1cccn2c(=O)c(C=O)c(Nc3ccc(S(N)(=O)=O)cc3)nc12 -3.66%
COc1nc(N=C(N)N)nc2c(C)cccc12 -3.85%
COc1cc(NC(=O)C2=C(C)OCCS2)c(Cl)cc1C(=O)NCCN1CCN(C)CC1 -2.62%
CCN1CCN(CCNC(=O)c2ccc3c(c2)NC(=O)/C(=C\c2ccc(OC)c(OC)c2)S3)CC1 -3.87%
Cn1c(-c2sccc2OCc2cccc(C(F)(F)F)c2)n[nH]c1=S -2.3%
CCOC(=O)N1CCN(C(=O)C2CCN(c3ncnc4c3sc3cccc(F)c34)CC2)CC1 -2.28%
Cc1cc(-c2ccc(/C=N/n3cnnc3)o2)c([N+](=O)[O-])cc1C -2.82%
CNC(=O)c1ccsc1NC(=O)c1ccc(S(=O)(=O)N2CCOCC2)cc1 -2.75%
Cc1cc(C)c2nc3nc(C)cc(C)c3c(N)c2c1 -3.37%
COc1ccc(-c2nn3c(-c4ccccc4)nnc3s2)cc1OC -2.66%
CCc1cc(=O)oc2cc(C)cc(OCC(=O)N3CCC[C@@H]3C(=O)O)c12 -3.22%
NC(=O)C1CCN(C(=O)COc2ccc3c4c(c(=O)oc3c2)CCC4)CC1 -2.5%
COc1cc(/C=N/Nc2nn3cnnc3c3ccccc23)cc(OC)c1OC -2.07%
Cc1cc([N+](=O)[O-])c(-c2ccc(/C=N/n3cnnc3)o2)cc1Cl -2.7%
COc1ccc(Nc2cc(C)nc(-n3nc(C)cc3C)n2)cc1 -4.36%
COc1cc(-c2nn3c(-c4cccc(C)c4)nnc3s2)cc(OC)c1OC -3.37%
CCN1CCCC1CNC(=O)c1cc2c(=O)n(C)c3ccccc3c2n1C (configuration not stated) -1.43%
COC(=O)c1c(NC(=O)c2ccc(S(=O)(=O)N3CCOCC3)cc2)sc2c1CCN(C(C)C)C2 -3.07%
Cc1nc2ccccc2c2oc(C(=O)NCCCN3CCC(C)CC3)cc12 -2.57%
O=C(NCCCN1CCOCC1)c1cnn2c(-c3ccccc3)cc(-c3ccccc3)nc12 -1.31%
CCOc1cc(/C=C2\SC(N3CCCC(C)C3)=NC2=O)ccc1O (configuration not stated) -1.58%
CN1CCN(c2ccc(NC(=O)c3ccc4c(c3)[nH]c(=O)n4Cc3ccc(F)cc3)cc2)CC1 -2.45%
Nc1cccc2c1C(=O)N(Cc1nnc(-c3ccccc3Br)o1)C2=O -1.84%
O=C(NC(=S)Nc1ccccc1C(=O)O)c1ccc(-c2ccc(Br)cc2)o1 -2.92%
Cn1c2ccccc2c(=O)c2c(O)cccc21 1.94%
O=c1[nH]c(-c2ccccc2)c(-c2ccccc2)[nH]1 -1.69%
COc1ccc(/C=N/N(C)C2=NS(=O)(=O)c3ccccc32)cc1OC -2.33%
CCOc1cc(/C=C2\SC(N3CCCCC3)=NC2=O)ccc1O -4.28%
CCN1CCN(C(=O)Cn2nc(C)n3c(cc4c(OC)cccc43)c2=O)CC1 -3.39%
Clc1cc(-c2ccc(/C=N/n3cnnc3)o2)ccc1Br -2.66%
Nc1nnc2c(C(F)(F)F)nc3ccccc3n12 -2.31%
Cc1ccc(Cl)cc1-c1ccc(/C=N/n2cnnc2)o1 -3.92%
COc1ccc(CCn2c(=N)c(C(=O)NCC3CCCO3)cc3c(=O)n4cccc(C)c4nc32)cc1OC (configuration not stated) -3.13%
COC(=O)c1ccc(-c2noc(CN(Cc3ccccn3)CC3CCCO3)n2)cc1 (configuration not stated) -4.37%
CCOCCCNc1c(CC)c(C)c(C#N)c2nc3ccccc3n12 -2.98%
O=C1Nc2cc(C(=O)N3CCC(N4CCCCC4)CC3)ccc2S/C1=C\c1ccccc1 -4.01%
CCC1CCCCN1CCCNC(=O)c1cc2c(Cl)nc3ccccc3c2s1 (configuration not stated) -2%
Cc1ccc2nc(C)c3c(c2c1)N(c1ccccc1)CC3 -3.39%
Fc1ccc(-c2ccc(CNCc3ccccn3)o2)cc1Cl -3.51%
CC(NS(=O)(=O)c1ccccc1)c1n[nH]c(=S)n1-c1ccccc1 (configuration not stated) -3.01%
Cn1c(=O)c2c(nc(N3CCOCC3)n2CCNC2=NCCC2)n(C)c1=O -2.77%
CCN(CC)CCOc1ccc2c(c1)C(=NNC(=O)c1ccccn1)c1cc(OCCN(CC)CC)ccc1-2 -6.88%
CC(=O)c1ccc(-c2ccc(Cn3c(C)nc4cc(N)c(C)nc43)cc2)cc1 -2.57%
CCCc1ccc(OCCNC(=O)c2ccco2)cc1 -3.83%
CN(C)CCNc1ccc(-c2n[nH]c(=O)c3ccccc23)cc1[N+](=O)[O-] -3.19%
COc1ccc(Cc2nnc(NS(=O)(=O)Cc3ccccc3)s2)cc1 -2.35%
CC(C)(C)CC(=O)Nc1nnc(SCC(=O)NCc2cccs2)s1 -4.47%
CC1CCCC(C)N1CCCNC(=O)c1cc2c(=O)n(C)c3ccccc3c2n1C (configuration not stated) -3.58%
